Targets with a hit are over-represented here; the source holds about 7,900 in all. About 0.6% of all pairs of compound and target were hits.

Data on 39 targets can be found in the supplement of paper PMC10849652.

Chain of UniProt O75376 (O75376 whole entry, looked up): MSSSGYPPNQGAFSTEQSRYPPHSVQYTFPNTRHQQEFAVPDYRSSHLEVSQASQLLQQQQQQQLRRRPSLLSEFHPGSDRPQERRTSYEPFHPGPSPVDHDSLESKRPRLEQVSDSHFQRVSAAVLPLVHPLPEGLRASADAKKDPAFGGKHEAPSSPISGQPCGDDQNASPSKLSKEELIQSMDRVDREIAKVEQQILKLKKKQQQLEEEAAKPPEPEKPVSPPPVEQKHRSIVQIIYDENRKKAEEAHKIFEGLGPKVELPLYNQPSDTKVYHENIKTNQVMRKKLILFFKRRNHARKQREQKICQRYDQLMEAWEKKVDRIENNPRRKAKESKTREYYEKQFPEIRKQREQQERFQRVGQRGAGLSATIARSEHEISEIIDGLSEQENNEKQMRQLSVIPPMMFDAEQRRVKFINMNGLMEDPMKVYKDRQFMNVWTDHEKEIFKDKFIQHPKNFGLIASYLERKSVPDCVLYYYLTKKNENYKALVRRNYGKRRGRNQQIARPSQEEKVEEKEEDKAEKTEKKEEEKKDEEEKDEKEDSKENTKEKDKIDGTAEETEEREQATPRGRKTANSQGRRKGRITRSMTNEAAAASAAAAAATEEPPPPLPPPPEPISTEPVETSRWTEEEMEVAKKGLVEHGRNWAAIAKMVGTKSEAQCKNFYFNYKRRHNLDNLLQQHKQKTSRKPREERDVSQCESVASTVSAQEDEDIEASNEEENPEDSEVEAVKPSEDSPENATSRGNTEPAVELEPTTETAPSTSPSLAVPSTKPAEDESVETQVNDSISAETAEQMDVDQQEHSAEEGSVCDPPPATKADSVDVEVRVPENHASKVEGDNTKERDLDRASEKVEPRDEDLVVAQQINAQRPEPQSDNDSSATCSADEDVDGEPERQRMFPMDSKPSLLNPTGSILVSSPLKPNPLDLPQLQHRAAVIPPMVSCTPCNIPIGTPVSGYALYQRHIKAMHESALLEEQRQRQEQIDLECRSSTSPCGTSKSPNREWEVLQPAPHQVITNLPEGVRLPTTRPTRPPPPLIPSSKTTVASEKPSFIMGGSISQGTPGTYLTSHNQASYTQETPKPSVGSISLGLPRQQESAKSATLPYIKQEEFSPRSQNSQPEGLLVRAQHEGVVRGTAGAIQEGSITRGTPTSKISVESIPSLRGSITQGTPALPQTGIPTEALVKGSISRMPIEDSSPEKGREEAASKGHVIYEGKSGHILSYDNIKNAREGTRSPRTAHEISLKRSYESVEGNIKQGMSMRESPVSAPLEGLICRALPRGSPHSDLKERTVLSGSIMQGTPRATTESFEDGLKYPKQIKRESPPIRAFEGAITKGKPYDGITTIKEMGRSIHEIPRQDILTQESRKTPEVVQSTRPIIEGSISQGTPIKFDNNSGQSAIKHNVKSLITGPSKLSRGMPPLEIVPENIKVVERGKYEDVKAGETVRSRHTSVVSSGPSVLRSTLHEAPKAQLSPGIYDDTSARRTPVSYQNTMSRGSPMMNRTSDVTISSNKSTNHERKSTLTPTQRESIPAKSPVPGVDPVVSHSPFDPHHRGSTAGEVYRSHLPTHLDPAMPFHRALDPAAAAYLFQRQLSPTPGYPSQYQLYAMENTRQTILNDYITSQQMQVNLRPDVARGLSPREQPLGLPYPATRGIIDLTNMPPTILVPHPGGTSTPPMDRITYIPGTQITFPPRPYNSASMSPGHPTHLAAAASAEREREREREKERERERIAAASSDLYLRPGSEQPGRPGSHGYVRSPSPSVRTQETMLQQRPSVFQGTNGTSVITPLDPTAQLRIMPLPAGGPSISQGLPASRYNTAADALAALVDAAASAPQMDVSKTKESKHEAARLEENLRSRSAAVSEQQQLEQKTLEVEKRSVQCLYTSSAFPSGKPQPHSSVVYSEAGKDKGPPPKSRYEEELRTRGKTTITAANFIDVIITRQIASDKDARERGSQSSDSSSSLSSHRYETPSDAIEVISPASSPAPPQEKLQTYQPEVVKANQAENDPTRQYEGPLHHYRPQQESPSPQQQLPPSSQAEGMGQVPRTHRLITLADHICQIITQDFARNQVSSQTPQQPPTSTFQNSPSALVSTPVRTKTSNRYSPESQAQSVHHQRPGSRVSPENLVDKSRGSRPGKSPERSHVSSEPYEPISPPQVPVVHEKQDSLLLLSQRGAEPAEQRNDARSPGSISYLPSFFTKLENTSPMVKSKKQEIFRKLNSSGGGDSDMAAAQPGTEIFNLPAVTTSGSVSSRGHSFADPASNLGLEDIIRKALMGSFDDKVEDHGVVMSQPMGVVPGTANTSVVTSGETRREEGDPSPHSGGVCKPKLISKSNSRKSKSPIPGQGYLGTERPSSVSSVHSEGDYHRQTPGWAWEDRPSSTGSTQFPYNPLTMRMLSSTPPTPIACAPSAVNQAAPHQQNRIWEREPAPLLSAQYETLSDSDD
Chain of UniProt Q7L1V2 (Q7L1V2 whole entry, looked up): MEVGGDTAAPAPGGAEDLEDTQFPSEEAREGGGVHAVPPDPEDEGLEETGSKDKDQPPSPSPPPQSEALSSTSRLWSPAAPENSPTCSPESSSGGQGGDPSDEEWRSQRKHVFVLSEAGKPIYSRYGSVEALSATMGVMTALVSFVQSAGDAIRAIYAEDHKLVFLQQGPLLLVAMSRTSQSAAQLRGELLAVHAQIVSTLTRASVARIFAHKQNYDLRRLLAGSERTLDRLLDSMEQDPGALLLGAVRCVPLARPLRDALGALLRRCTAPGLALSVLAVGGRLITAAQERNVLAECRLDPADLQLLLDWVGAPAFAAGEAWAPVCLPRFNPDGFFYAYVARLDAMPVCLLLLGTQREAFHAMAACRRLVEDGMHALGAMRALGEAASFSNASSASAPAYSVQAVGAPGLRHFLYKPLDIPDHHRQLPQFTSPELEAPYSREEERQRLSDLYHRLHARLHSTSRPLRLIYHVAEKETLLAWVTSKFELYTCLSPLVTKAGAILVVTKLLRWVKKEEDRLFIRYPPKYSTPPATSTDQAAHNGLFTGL
Chain of UniProt O95169 (O95169 whole entry, looked up): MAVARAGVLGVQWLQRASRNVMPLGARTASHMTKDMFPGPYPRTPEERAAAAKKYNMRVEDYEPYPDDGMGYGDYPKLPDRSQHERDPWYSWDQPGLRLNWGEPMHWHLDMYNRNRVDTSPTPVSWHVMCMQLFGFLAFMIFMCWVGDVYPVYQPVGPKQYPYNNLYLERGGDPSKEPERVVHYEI
Chain of UniProt Q8N6M0 (Q8N6M0 whole entry, looked up): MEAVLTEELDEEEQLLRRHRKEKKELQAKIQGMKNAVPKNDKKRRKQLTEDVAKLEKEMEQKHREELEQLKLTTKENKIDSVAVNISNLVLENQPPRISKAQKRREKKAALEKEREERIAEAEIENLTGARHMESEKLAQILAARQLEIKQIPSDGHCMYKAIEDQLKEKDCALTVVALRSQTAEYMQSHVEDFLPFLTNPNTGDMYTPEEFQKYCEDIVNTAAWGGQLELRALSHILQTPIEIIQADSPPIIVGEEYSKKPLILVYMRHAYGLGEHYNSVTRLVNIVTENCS
Chain of UniProt P00846 (P00846 whole entry, looked up): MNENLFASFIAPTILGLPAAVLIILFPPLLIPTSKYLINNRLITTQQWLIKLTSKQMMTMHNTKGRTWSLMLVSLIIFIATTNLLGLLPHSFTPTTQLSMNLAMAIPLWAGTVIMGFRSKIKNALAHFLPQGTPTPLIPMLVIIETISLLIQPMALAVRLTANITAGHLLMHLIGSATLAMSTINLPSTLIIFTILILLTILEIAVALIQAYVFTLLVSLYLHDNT
Chain of UniProt Q9Y314 (Q9Y314 whole entry, looked up): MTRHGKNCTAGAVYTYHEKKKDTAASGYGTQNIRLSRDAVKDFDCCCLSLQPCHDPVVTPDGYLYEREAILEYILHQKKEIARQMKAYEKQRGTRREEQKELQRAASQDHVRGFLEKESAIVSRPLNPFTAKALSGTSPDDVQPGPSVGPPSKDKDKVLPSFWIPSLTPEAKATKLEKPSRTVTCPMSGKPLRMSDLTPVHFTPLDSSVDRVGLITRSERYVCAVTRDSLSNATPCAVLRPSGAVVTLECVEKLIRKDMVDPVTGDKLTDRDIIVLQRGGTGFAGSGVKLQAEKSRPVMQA
Chain of UniProt P68402 (P68402 whole entry, looked up): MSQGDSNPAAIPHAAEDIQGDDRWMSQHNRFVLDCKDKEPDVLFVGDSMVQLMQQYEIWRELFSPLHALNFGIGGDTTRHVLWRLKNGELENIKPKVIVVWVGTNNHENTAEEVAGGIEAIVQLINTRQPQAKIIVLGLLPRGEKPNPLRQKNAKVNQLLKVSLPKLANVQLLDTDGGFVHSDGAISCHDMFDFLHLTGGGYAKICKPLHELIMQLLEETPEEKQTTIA
Chain of UniProt P84157 (P84157 whole entry, looked up): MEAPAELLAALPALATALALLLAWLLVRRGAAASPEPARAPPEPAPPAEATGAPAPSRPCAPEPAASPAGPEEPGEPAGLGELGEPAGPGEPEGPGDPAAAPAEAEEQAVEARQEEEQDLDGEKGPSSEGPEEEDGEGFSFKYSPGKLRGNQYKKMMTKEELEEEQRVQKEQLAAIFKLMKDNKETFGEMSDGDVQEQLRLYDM
Chain of UniProt P17568 (P17568 whole entry, looked up): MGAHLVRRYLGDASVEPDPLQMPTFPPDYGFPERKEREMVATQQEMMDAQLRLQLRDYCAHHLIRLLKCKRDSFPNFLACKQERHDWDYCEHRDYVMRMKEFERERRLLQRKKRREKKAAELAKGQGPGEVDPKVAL
Chain of UniProt Q9UMY1 (Q9UMY1 whole entry, looked up): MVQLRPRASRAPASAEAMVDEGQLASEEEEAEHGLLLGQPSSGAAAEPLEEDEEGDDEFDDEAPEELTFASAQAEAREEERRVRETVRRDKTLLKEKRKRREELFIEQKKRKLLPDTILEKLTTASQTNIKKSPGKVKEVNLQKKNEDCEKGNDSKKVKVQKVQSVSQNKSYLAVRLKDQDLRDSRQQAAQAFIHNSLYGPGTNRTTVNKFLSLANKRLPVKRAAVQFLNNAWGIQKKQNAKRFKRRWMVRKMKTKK
Chain of UniProt Q9BRA0 (Q9BRA0 whole entry, looked up): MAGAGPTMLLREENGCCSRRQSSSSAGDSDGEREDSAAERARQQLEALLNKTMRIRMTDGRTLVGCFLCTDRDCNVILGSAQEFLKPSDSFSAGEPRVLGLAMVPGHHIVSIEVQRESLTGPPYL

Compound in the assay: CCN(CC)Cc1ccc2cc(COC(=O)Nc3ccc(C(=O)NO)cc3)ccc2c1 [givinostat]
Briefly: log2 fold change, soluble protein after heating vs DMSO (PISA); higher = thermal stabilisation; K562 cells, 10 uM, 30 min; active = over 0.2 and 3.5 SD of the protein, either way, in both replicates (recomputed). A digest of the protocol:
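K562 cells at 2×10^6 cells/mL were exposed to 10 μM compound for 30 min, then aliquots were heated for 3 min across 48°C-58°C, pooled, and extracted in PBS containing 0.5% NP-40 at 4°C. The supernatant after 21,000xg for 90 min was taken as soluble protein and measured by TMTpro 16plex LC-MS/MS with channel sums equalised. Thermal stability is reported relative to control samples, with values from duplicates. Fold changes are given on a log2 scale.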
In the case of MORF4L2 (UniProt Q15014), the log2 fold change was -0.007 (inactive).
For MRPL46 (UniProt Q9H2W6) the value was -0.003 (inactive); for NCKAP1 isoform 2 (UniProt Q9Y2A7), 0.021 (inactive).
For MSTO1 (UniProt Q9BUK6) the value was 0.011 (inactive); for MSH3 (UniProt P20585), 0.002 (inactive); for NANS (UniProt Q9NR45), -0.025 (inactive).
Under OSTC (UniProt Q9NRP0) stands 0.076 (inactive); under NCOR1 (UniProt O75376), 0.014 (inactive).
For the target MRPS21 (UniProt P82921), the log2 fold change is -0.016 (inactive).
Under NISCH (UniProt Q9Y2I1) stands 0.032 (inactive); under NUP85 (UniProt Q9BW27), 0.015 (inactive); under MPHOSPH10 (UniProt O00566), 0.087 (inactive).
Regarding NOP58 (UniProt Q9Y2X3), the log2 fold change is 0.072 (inactive).
For MRPS26 (UniProt Q9BYN8) the value was 0.098 (inactive).
Consider MRPS24 (UniProt Q96EL2), for which the log2 fold change was -0.035 (inactive).
For MON1B (UniProt Q7L1V2) the value was 0.024 (inactive); for OSBP (UniProt P22059), -0.052 (inactive).
Under MINK1 (UniProt Q8N4C8) stands -0.007 (inactive); under MRPS9 (UniProt P82933), 0.026 (inactive).
As to NR2C2 isoform 2 (UniProt P49116), the log2 fold change was -0.073 (inactive).
For NUP107 (UniProt P57740) the value was 0.011 (inactive).
For PAFAH1B2 (UniProt P68402) the value was 0.042 (inactive).
Turning to MXRA7 (UniProt P84157), the log2 fold change was 0.011 (inactive).
For NOP53 (UniProt Q9NZM5) the value was 0.048 (inactive).
Under MRPS25 (UniProt P82663) stands 0.049 (inactive); under MND1 (UniProt Q9BWT6), 0.048 (inactive).
As to OTUD6B (UniProt Q8N6M0), the log2 fold change was -0.02 (inactive).
For NDUFB8 (UniProt O95169) the value was -0.048 (inactive); for OXSR1 (UniProt O95747), 0.055 (inactive); for NOL7 (UniProt Q9UMY1), 0.031 (inactive).
Under MRPL34 (UniProt Q9BQ48) stands -0.021 (inactive); under MT-ATP6 (UniProt P00846), -0.074 (inactive).
Under MRPS35 (UniProt P82673) stands 0.017 (inactive); under NECTIN2 (UniProt Q92692), -0.025 (inactive).
For NAA38 isoform 2 (UniProt Q9BRA0), the log2 fold change was 0.066 (inactive).
For the target NPC1 (UniProt O15118), the log2 fold change is -0.051 (inactive).
For NOSIP (UniProt Q9Y314) the value was 0.14 (inactive); for NDUFB7 (UniProt P17568), -0.367 (active); for PACS1 (UniProt Q6VY07), 0.004 (inactive).
